# Sampled rows, rich in hits. Any-hit rate of the full collection: about 5.3%.
# Tau FP inhib: qHTS for Inhibitors of Tau Fibril Formation, Fluorescence Polarization | Microtubule-associated protein tau (Homo sapiens), P10636 | K18 P301L tau heparin fibrillization, Alexa594 FP, 6 h | Potency, µM (top dose mostly 57.7 µM), without a hit: at the highest dose activity, negative = inhibition, usual class: inhibitors | 280,000 tested, 0.39% active | AID 1468, 2008; also: potency is read from the fitted curve at half-maximal effect; nearly all actives have a fitted effect of over 55% in size
# Target sequence (P10636 561-689 P618L limits assumed): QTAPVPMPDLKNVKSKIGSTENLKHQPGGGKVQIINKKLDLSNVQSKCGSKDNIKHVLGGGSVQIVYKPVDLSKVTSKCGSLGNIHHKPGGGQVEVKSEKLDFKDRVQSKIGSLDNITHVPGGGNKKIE
#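 K18 P301L tau (15 uM unlabeled/0.24 uM Alexa 594-labeled, final) + compound + heparin 20 uM final; 100 mM NaOAc pH 7; 6 hr 37 C; ThT 30 uM final added, 1 hr RT; FP ex 555/em 632 nm.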
# KDM4E inh: qHTS Assay for Inhibitors of Human Jumonji Domain Containing 2E (JMJD2E); 230,000 tested, 1.6% active; Potency, µM (highest dose often 57.1 µM), for inactives: at the top dose activity change, negative = inhibition, hits mostly inhibitors; AID 2147, 2009; JMJD2E catalytic domain, FDH-coupled NADH fluorescence (FDH is formaldehyde dehydrogenase); Lysine-specific demethylase 4E (Homo sapiens), B2RXH2; active = well fitted inhibition curve with a large enough effect, not every such curve was filed as active; inconclusive = small, poorly fitted or top-dose-only effect, or another doubt; inactive = no such curve, though single readings can be large or run the other way;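 also: potency is read from the fitted curve at half-maximal effect; 0% = wells with enzyme and -100% = buffer wells without enzyme; nearly all actives have a fitted effect of over 50% in size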
# Target sequence (B2RXH2 1-337 limits assumed): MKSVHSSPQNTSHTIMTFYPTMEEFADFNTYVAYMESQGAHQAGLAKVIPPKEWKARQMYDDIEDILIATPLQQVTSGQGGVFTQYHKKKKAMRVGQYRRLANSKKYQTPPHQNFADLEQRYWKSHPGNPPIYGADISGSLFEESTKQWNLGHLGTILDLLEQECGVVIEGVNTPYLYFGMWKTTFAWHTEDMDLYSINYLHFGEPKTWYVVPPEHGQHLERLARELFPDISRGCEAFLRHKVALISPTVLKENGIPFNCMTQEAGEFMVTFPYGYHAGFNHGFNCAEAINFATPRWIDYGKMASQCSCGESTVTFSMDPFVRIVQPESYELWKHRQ
# Tau ThT inhib: qHTS for Inhibitors of Tau Fibril Formation, Thioflavin T Binding | Microtubule-associated protein tau (Homo sapiens), P10636 | recombinant tau K18 P301L, heparin-induced fibrillization, ThT fluorescence | Potency, µM (titrated, usually from 57.4 µM), inactives show top-dose activity, negative = inhibition, usual class: inhibitors | 270,000 tested, 2.1% active; also: potency is read from the fitted curve at half-maximal effect; nearly all actives have a fitted effect of over 55% in size
#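 In this qHTS, human K18 P301L tau is incubated with compound and heparin for 6 hr at 37 C, and Thioflavin T fluorescence then reports fibril load.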
# Coupling enz: qHTS Assay for Inhibitors of Fructose-1,6-bisphosphate Aldolase from Giardia Lamblia: Coupling assay counterscreen; activity change, negative = inhibition, % at 58.2 µM, hits read low; 290,000 tested, 0.67% active; coupling enzyme system counterscreen, AmpLite Red fluorescence; in the data active = activity change below about -30%
#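 Final compound at 57.5 uM, incubated 10 min at RT with coupling enzyme reagent (glyceraldehyde-3-phosphate), then 20 min with substrate and AmpLite Red detection. Fluorescence read at 525/598 nm; tests interference with the coupling assay, not aldolase inhibition.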
# Sfp PPTase inh: qHTS Assay for Inhibitors of Bacillus subtilis Sfp phosphopantetheinyl transferase (PPTase); AID 1490, 2009; Potency, µM, inactives show largest response in the series, negative = inhibition, actives largely listed as inhibitors; 310,000 tested, 3.5% active; Biochemical Sfp PPTase activity, qHTS;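 also: the enzyme is Sfp with the accession as filed and its product quenches rhodamine fluorescence; potency is read from the fitted curve at half-maximal effect; 0% = enzyme reaction without inhibitor and -100% = no enzyme wells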
#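 With Hepes-Na pH 7.6 buffer containing 10 mM MgCl2, Sfp (15 nM) modified BHQ-2-YbbR (12.5 uM) using rhodamine-CoA (5 uM). Two reads 30 minutes apart at 525/598 nm yielded each well's rate.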
# Tau fluor cs: Counterscreen qHTS for Inhibitors of Tau Fibril Formation, Fluorescence Polarization; tau K18 P301L Alexa594 fluorescence, heparin fibrillization; Potency, µM (top dose mostly 57.7 µM), inactives show at the highest dose activity change, negative = decrease; 280,000 tested, 0.93% active; AID 1463, 2008; also: potency is read from the fitted curve at half-maximal effect; nearly all actives have a fitted effect of over 55% in size
#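 Human tau K18 P301L (15 uM unlabeled, 0.24 uM Alexa 594-labeled) in 100 mM sodium acetate pH 7 with 20 uM heparin, 6 hr at 37 C. ThT 30 uM added, 1 hr ambient; Alexa 594 FP and total fluorescence read at 555/632 nm.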
# * marks the source's active call; other numbers are inactive results; ? = inconclusive; . = not tested or not shown; ! = not active in a repeat; [ ] = another dose, or the depositor's remark. Unless noted, calls follow the shape of the dose curve; as a rule, active = well fitted curve in the direction sought with a large enough effect; inconclusive = small, poorly fitted or top-dose-only effect, or another doubt; inactive = no such curve, though single readings can be large; an effect the other way counts as inactive or inconclusive. Unless noted, % is scaled to controls: 0 for no effect and ±100 for the full control effect.
SMILES,Tau FP inhib,KDM4E inh,Tau ThT inhib,Coupling enz,Sfp PPTase inh,Tau fluor cs
Cc1cc(F)ccc1S(=O)(=O)Nc1ccccc1C(=O)Nc1ncn[nH]1,3.1%,?,-12.7%,-2.9,1.3%,-15.3%
COc1ccc(C(=O)c2oc3ccccc3c2N)cc1,15.5%,?,?,-8.6,79.4µM*,?
O=[N+]([O-])c1cc(Cl)cc(/C=N/n2cnnc2)c1O,4.4%,10.8%,?,2.0,22.6%,6.0%
Nc1ccc(N2CCN(CCCCN3C(=O)C4CCCN4C3=O)CC2)cc1 (stereo unspecified),?,?,14.1µM*,-26.8,-8.5%,?
O=C1NC(C(=O)O)=CC(c2ccc([N+](=O)[O-])cc2)N1 (stereo unspecified),-8.2%,-7.1%,-5.7%,-1.1,8.91µM*,7.4%
COc1ccc(/C(C)=N/Nc2cccc(C(=O)O)c2)cc1OC,-0.5%,?,?,-1.0,-1.4%,-0.6%
O=C(c1cccnc1)N1CCN(Cc2cccc(Br)c2)CC1,12.9%,?,6.1%,7.1,89.1µM*,5.6%
C#C[C@]1(OC(C)=O)CC[C@H]2[C@@H]3CCC4=C/C(=N/O)CC[C@@H]4[C@H]3CC[C@@]21CC,.,.,.,.,79.4µM*,.
Clc1ccc(CN2CCC(Cc3ccccc3)CC2)cc1,3.1%,-2.0%,-4.5%,1.4,?,-6.0%
O=C(N/N=C/c1ccc(O)cc1)c1cc[n+](Cc2ccccc2)cc1,5.0%,-0.9%,?,1.6,0.1%,-17.2%
Cc1ccc(-n2c(C)cc(C3=NNC(=NC4CC4)SC3)c2C)cc1C,-7.1%,-10.8%,?,0.5,-28.6%,-12.6%
O=C(c1cccnc1)N1CCN(Cc2ccccc2Br)CC1,0.5%,?,-10.5%,-0.8,50.1µM*,-10.9%
CCOC(=O)CSc1nnc(-c2ccoc2C)n1-c1ccc(OCC)cc1,9.5%,-1.8%,-10.5%,0.3,56.2µM*,-6.4%
CCCCN1C(=O)C(O)=C(C(C)=O)C1c1ccccc1[N+](=O)[O-] (stereo unspecified),4.6%,-16.5%,9.2%,-16.8,17.8µM*,5.1%
CC[C@H](C)[C@H](NC(=O)[C@H](CCC(=O)O)NC(=O)[C@H](CC(N)=O)NC(=O)[C@@H](N)[C@@H](C)O)C(=O)N[C@H](C(=O)N[C@@H](CCC(=O)O)C(=O)N[C@@H](CCC(=O)O)C(=O)N[C@@H](CCC(N)=O)C(=O)N[C@@H](Cc1ccc(O)cc1)C(=O)N[C@H](C(=O)N1CCC[C@H]1C(=O)N[C@@H](CCC(N)=O)C(=O)N[C@@H](CO)C(=O)N[C@@H](CC(C)C)C(=O)N[C@@H](C)C(=O)N[C@H](C(=O)N[C@@H](CC(C)C)C(=O)N[C@@H](CCC(=O)O)C(=O)N[C@@H](CO)C(=O)N[C@H](C(=O)N[C@@H](Cc1ccccc1)C(=O)N[C@@H](CCC(N)=O)C(=O)N[C@@H](CCC(=O)O)C(=O)N[C@@H](CC(C)C)C(=O)NCC(=O)N[C@@H](CCCCN)C(=O)N[C@@H](CC(C)C)C(=O)N[C@H](C(=O)NCC(=O)N1CCC[C@H]1C(=O)N[C@@H](CC(N)=O)C(=O)N[C@@H](CO)C(=O)N[C@@H](CCC(N)=O)C(=O)O)[C@@H](C)O)C(C)C)[C@@H](C)O)[C@@H](C)O)C(C)C,.,.,.,1.7,-5.3%,.
CCOC(=O)c1ccc(S(=O)(=O)N2CCN(C3CCCC3)CC2)cc1,-2.2%[2.34 µM],-7.3%,2.1%,4.6,17.8µM*,13.5%
CCn1nc(C)c2c(-c3ccccc3)cc(=O)n(C(C)C(=O)Nc3ccc(OC)c(OC)c3)c21 (stereo unspecified),2.8%,.,?,.,.,-22.8%
O=C(CSc1nc2c(cnn2-c2ccccc2)c(=O)[nH]1)N1N=C(c2cccs2)CC1c1ccc(F)cc1 (stereo unspecified),-13.3%,3.98µM*,-10.2%,-2.0,5.0%,-13.6%
CCOC(=O)N1CCN(C(=O)CCn2c(=S)[nH]c3ccsc3c2=O)CC1,1.5%,-3.6%,-3.2%,-0.2,56.2µM*,-2.6%
COc1cc(C(=O)O/N=C2/C=C(C)C(=O)C=C2C)cc(OC)c1OC,-2.3%,3.4%,?,-9.7,5.6%,-5.4%
COc1ccc2c(c1)c1ncnc(N3CCN(Cc4ccc5c(c4)OCO5)CC3)c1n2C,4.0%,?,-15.1%,3.4,-1.7%,-1.5%
COCCn1c(SCC(=O)Nc2ccc(Cl)c(S(=O)(=O)N(C)C)c2)nc2ccccc21,-3.4%,-4.0%,-3.7%,-2.6,14.6%,?
O=C(CC1Nc2ccccc2NC1=O)Nc1cc(Cl)cc(Cl)c1 (stereo unspecified),7.6%,?,?,-1.6,19.8%,14.1µM*[quencher]
CC(C)n1c(=S)[nH]c2scc(-c3cccs3)c2c1=O,-15.2%,-19.9%,?,0.6,39.8µM*,?
CCOc1ccc(-n2c(SCc3ccccc3)nc3c([nH]c4ccccc43)c2=O)cc1,-7.8%,.,8.0%,.,.,-3.8%
SMILES,Tau FP inhib,KDM4E inh,Tau ThT inhib,Coupling enz,Sfp PPTase inh,Tau fluor cs
COc1ccccc1C(=O)NC1=NC(c2ccc(Br)cc2)CC(=O)N1 (stereo unspecified),0.2%,.,?,.,.,-12.3%
COc1cc(/C=C/C(=O)N2CCCC2)cc(OC)c1OC,1.4%,?,-5.9%,2.5,20.6%,11.0%
COC(=O)C1=C(C)N(CCCC(=O)O)C(=O)NC1c1ccc(Br)cc1 (stereo unspecified),.,.,.,4.1,-0.2%,.
CCOC(=O)c1cccc(NC(=O)c2ccc3c(c2)OCO3)c1,.,.,.,0.6,2.0%,.
COc1cccc(Nc2ncc3nc(C)c(=O)n(CCC#N)c3n2)c1,.,.,.,-7.8,21.4%,.
Cc1[nH]c2ccc(C(=O)Nc3ccc(F)cc3)cc2c1C,?,.,12.6µM*,.,.,14.1µM*[quencher]
COc1cc(-c2cc(=O)c3c(O)c(OC)c(OC)c(O)c3o2)ccc1O,-5.8%,20µM*,?,-5.0,5.01µM*,?
COc1ccc(-c2[nH]c(-c3cccc(OC)c3)nc2SCC(=O)NC2CCCC2)cc1,?,-0.5%,?,-3.6,3.8%,12.6µM*![quencher]
Oc1c(C=C2N=c3ccccc3=N2)sc(=S)n1C1CCCCC1,-0.6%,-8.8%,-10.1%,2.2,8.6%,-8.9%
CCOC(=O)C1=C(CNCc2ccccc2)NC(=O)NC1c1ccc(C)cc1 (stereo unspecified),1.1%,.,-6.5%,.,.,-5.6%
O=C1C(Cl)=C(N2CCCCC2)C(=O)N1c1ccccc1Cl,20µM*,0.5%,14.1µM*,4.2,-5.9%,?
Cc1ccccc1NC(=O)CC1SCCNC1=O (stereo unspecified),-10.2%,-8.4%,-10.9%,-0.9,22.4µM*,-1.6%
O=C(NCC(c1ccc2c(c1)OCO2)N1CCN(c2ccccc2)CC1)C(=O)Nc1ccccc1 (stereo unspecified),-1.0%,.,-4.8%,.,.,-25.7%
Cc1sccc1C1C(C#N)=C(N)SC(N)=C1C#N,-6.8%,-4.1%,?,-20.4,17.8µM*,?
COc1ccc(/C=N/n2cnn(Cc3ccccc3Cl)c2=S)cc1,?,-16.6%,-12.1%,0.3,25.1µM*,?
Cc1ccc(NC(=S)N2CCN(Cc3ccccc3)CC2)cc1,1.4%,5.7%,-13.5%,0.5,22.8%,-12.8%
O=C(NCc1ccccc1)c1ccc2c(=O)[nH]c3c(C(=O)NCC4CCCO4)sc(=S)n3c2c1 (stereo unspecified),11.4%,4.0%,14.1µM*,4.3,-15.7%,?
CCc1nnc(NS(=O)(=O)c2ccc(NS(=O)(=O)c3ccccc3[N+](=O)[O-])cc2)s1,.,.,.,14.4,-8.6%,.
O=C(Nc1ccc(Cl)cc1)Nc1ccccc1NS(=O)(=O)c1cccs1,?,8.1%,?,3.8,-6.3%,14.1µM*[quencher]
CN(C)c1ccc(C(=O)Nc2sc(Nc3ccccc3)nc2C(N)=O)cc1,-0.9%,.,1.12µM*,.,.,11.2µM*[quencher]
